A selection: hits, their analogues and other compounds. The true share with any hit is near 9.6%.
Insulin prom up = insulin promoter activators in MIN6 cells, imaging, high-content screening, mouse beta cells; AID 1625, 2009; 190,000 tested, 0.3% active; MIN6 insulin promoter-GFP reporter; active compounds read high; z-score at 5 µM;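 active means z-score above 3 at 5 µM with at least 500 cells counted in the well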
Lmaj promast = Leishmania major promastigote growth inhibition, primary screen. Leishmania major promastigotes, resazurin fluorescence viability. inhibition, % at 10 µM. 200,000 tested, 9% active. AID 1063, 2008; in the data active means inhibition above about 50%;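 further: promastigotes grown with compound for 44 hours at 28 °C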
Autophagy mod = autophagy modulators in MEF cells, primary screen, imaging, high-content, MEF GFP-LC3; MEF GFP-LC3 puncta imaging; test concentration mostly 10 µM; calls only at 10 µM (by protocol); 190,000 tested, 0.98% active; AID 463193, 2010;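 active means percentage of spot-positive cells more than 3 SD above its plate mean, without a fluorescence outlier flag or 80% toxicity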
Insulin prom inh = inhibitors of insulin promoter-driven GFP, primary screen, imaging, TRM-6 cells (human fetal islet line), eGFP reporter, cell count; reporter expression induced with tamoxifen; inhibition, % at 2 µM; 130,000 tested, 0.9% active; AID 1273, 2008;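 active means inhibition above the mean plus 3 SD, with well images judged a real hit on visual review, cut at about 60% in these data, passing the limit was not always enough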
HCT116 bCat-KO = primary screen for growth suppressors in beta-catenin knockout HCT116 cells (colon tumor, human); viability, % at 10 µM; AID 818, 2007; HCT116 beta-catenin knockout viability, CellTiter-Glo, 60 h; active compounds read low; 140,000 tested, 1.5% active;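 active means viability at or under a set limit, the compound median less 4 SD, cut at about 6% in these data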
PTEN del growth = growth suppression of PTEN-null HCT116, primary screen, cell-based, CellTiter-Glo | HCT116 PTEN-null viability, 60 h; active compounds read low | viability, % at 10 µM | 140,000 tested, 1.2% active | AID 827, 2007;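 active means viability at or below a set limit, 4 SD under the median of all tested compounds, cut at about 3.7% in these data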;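 further: PTEN knockout HCT116 line with beta catenin targeted HCT116 as companion control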
Numbers stand for hits; - = inactive; ? = inconclusive; . = no result shown; + = active, no number.

SMILES	Insulin prom up	Lmaj promast	Autophagy mod	Insulin prom inh	HCT116 bCat-KO	PTEN del growth
CCOC(=O)c1cc(C#N)c(N2CCOCC2)nc1-c1ccccc1	-	-	-	.	.	.
CNCc1c(C)nn(-c2ccccc2)c1C	-	-	-	-	.	.
COc1ccc(OC)c(-c2cc(C(=O)Nc3c(C)nn(Cc4ccccc4Cl)c3C)no2)c1	-	52	-	-	-	-
CN(C)S(=O)(=O)c1cccc(NC(=O)CCNC(=O)c2ccccc2Cl)c1	-	-	-	.	-	-
COc1ccccc1NC(=S)NC(=O)/C=C/c1ccco1	-	-	-	-	-	-
CC(=O)C(/C=N/c1cc(-c2ccc(C)cc2)nn1-c1ccccc1)=C(\C)O	-	64	-	-	-	-
CSc1nsc(/C=C/Nc2ccc(C)c(C)c2)c1C#N	-	-	-	-	.	.
O=C(CCC(=O)c1cccs1)c1cccs1	.	-	-	81	-	-
Cc1c(Cl)c(C(F)(F)F)nn1CC(=O)N1CCSCC1	-	-	-	100.0	-	-
CCCCN=Cc1c(C)[nH]n(-c2ccccc2)c1=S	-	-	-	-	.	.
CN1C(=O)CC(N2CCN(C(=O)CN3CCCC3)CC2)C1=O (centres undefined)	-	-	-	.	-	-
CNc1nc(C(=O)O)nc(N2CCOCC2)n1	.	-	-	-	-	-
COc1cccc(N2CCN(c3c(C#N)c(C(F)(F)F)nn3C)CC2)c1	-	80	-	-	-	-
Cc1ccc(NC(=O)Cn2nnc(-c3ccccc3NC(=O)c3cccs3)n2)cc1	-	-	+	-	4.0	3.4
O=C1N/C(=N\N=C\c2cccnc2)SC1Cc1ccc(SC(F)F)cc1 (centres undefined)	.	74	-	-	-	-
Cc1sc2cc3c(c(C(=O)c4ccccc4)[n+]2c1C)-c1cccc2cccc-3c12	?	100	-	-	2.2	2.1
CCCCNC(=S)N/N=C/C1=CCC2CC1C2(C)C (centres undefined)	-	100.1	-	-	-	-
O=c1[nH]c2cccnc2n1Cc1ccccc1	-	-	-	82	-	-
OCCN1CCN(CCSc2ccccc2)CC1	-	56	-	-	-	-
Cc1cccc2cc(C(c3nnnn3Cc3ccccc3)N3CCN(c4ccccc4)CC3)c(=O)[nH]c12 (centres undefined)	-	51	-	-	-	-
COc1ccc(NC(=O)Cn2nnc(-c3ccccc3NS(=O)(=O)c3ccc(OC)cc3)n2)cc1	-	68.8	-	-	-	-
COc1ccccc1N1CCN(C(CNS(C)(=O)=O)c2cccnc2)CC1 (centres undefined)	-	-	-	-	.	.
O=C(NC(=S)Nc1ccc(N2CCOCC2)c(Cl)c1)C(c1ccccc1)c1ccccc1	-	-	-	-	-	-
COc1ccc(Cc2noc(CN3CCCN(C4Cc5ccccc5C4)CC3)n2)cc1OC	-	-	-	.	.	.
CN(Cc1ccc(F)cc1)C(=O)c1cccc(OC2CCN(C3CCCC3)CC2)c1	-	92.9	-	.	.	.
SMILES	Insulin prom up	Lmaj promast	Autophagy mod	Insulin prom inh	HCT116 bCat-KO	PTEN del growth
Cc1ccc(S(=O)(=O)/N=C(\c2ccccc2)N(C)S(=O)(=O)c2ccccc2)cc1	-	63	-	-	-	-
COC(=O)c1c(NC(=O)C2CC(=O)NN2Cc2ccccc2)sc(C)c1C (centres undefined)	-	100	-	-	-	-
Cc1nn(-c2ccccc2)c(Cl)c1/C=C(\C#N)C(=O)NC(C)C	-	100	-	-	-	-
Nc1nnc(-c2ccccc2[N+](=O)[O-])o1	-	-	-	.	.	.
COc1ccc(/C=N/NC(=S)Nc2ccccc2[N+](=O)[O-])cc1O	-	57	-	-	-	-
COc1ccc(NC(=S)N2C3CCC2CC(NC(=O)NC24CC5CC(CC(C5)C2)C4)C3)c(OC)c1 (centres undefined)	-	-	-	-	-	-
COC(=O)NCC(c1cccnc1)N1CCN(c2ccccc2F)CC1 (centres undefined)	-	56.4	-	-	-	-
O=C(Cc1ccc(Cl)cc1)NNS(=O)(=O)c1ccc([N+](=O)[O-])cc1	-	68	-	-	-	-
O=C(Cn1c(C(=O)N2CCc3ccccc3C2)cc2sccc21)c1ccccc1	-	60.9	-	.	-	-
CCC(=O)Nc1ccc(-c2csc(C)n2)cc1	-	-	-	-	-	-
COc1ccc(CCNC(=O)COC(=O)/C=C/c2cccs2)cc1	.	-	-	-	.	.
Cc1cc([N+](=O)[O-])nn1CCCC(=O)Nc1cc(Cl)ccc1Cl	-	-	-	.	.	.
OC1(c2ccccc2F)CCN(Cc2nnnn2CCc2ccccc2)CC1	-	-	-	-	-	-
O=C(Cn1sc2ccccc2c1=O)NC12CC3CC(CC(C3)C1)C2	-	100	-	.	0.7	1.1
O=C(CN1CCN(c2ccc(O)cc2)CC1)Nc1ccc(SC(F)F)cc1	-	57	-	-	-	-
CCOC(=O)C1CCN(Cc2cnc(Oc3ccc(OC)cc3)s2)CC1	.	93	-	-	-	-
CCOC(=O)N1CCC(NC(=O)CN2C(=O)CCSc3ccccc32)CC1	-	-	-	-	-	-
O=C(/C=C/c1ccc(O)c(O)c1)c1ccc(S(=O)(=O)N2CCCCCC2)cc1	.	95	-	-	-	-
O=C(O)CCNS(=O)(=O)c1ccc2c(c1)CCCC2	-	-	-	.	.	.
Clc1ccc(OCCSc2ncccn2)cc1	-	-	-	66.2	-	-
COc1ccccc1N1CCN(C(CNC(=O)c2ccco2)c2cccnc2)CC1 (centres undefined)	-	80.8	.	.	-	-
CCOc1ccc(N2C(=O)CC(NCc3ccc(F)cc3)C2=O)cc1 (centres undefined)	-	-	+	-	-	-
CC(=O)c1sc(N/N=C2\CC3CCC2(C)C3(C)C)nc1C (centres undefined)	-	82.6	-	-	.	.
CN1/C(=C\C(=O)COC(=O)c2ccccc2O)C(C)(C)c2ccccc21	-	.	.	.	.	.
C=CCn1c(SCc2ccc(C(=O)OC)cc2)nnc1-c1sc(N)nc1C	-	-	-	-	-	-
Cc1ccc(S(=O)(=O)N2CCCC2C(=O)Nc2nc3ccccc3s2)cc1 (centres undefined)	-	-	-	-	-	-
COC(=O)c1ccc(C23CC4(C2)[C@H](CN(Cc2ccc(-c5ccccc5)cc2)[C@@H]4c2ccccc2)C3c2ccc(Cl)nc2)cc1 (some centres undefined)	-	.	.	.	.	.
CCOC(=O)C(NC(=O)c1ccccc1)(OCC1(CC)COC1)C(F)(F)F (centres undefined)	.	-	-	-	-	-
COCCn1c(-c2ccc(OC)cc2)nc2oc3cc(OC)ccc3c(=O)c2c1=O	.	55	-	-	-	-
COc1ccc(C(=O)NCc2nnc(SCC(=O)Nc3nc4ccccc4s3)o2)cc1	-	-	-	-	-	-

Screens: PubChem, several laboratories
